± gives the uncertainty stated by the source. In all, about 9,900 compounds were measured (“viability index relative to DMSO control”: median about 1, lowest 2% from about 0.85 on). What follows is part of a selection rich in the lowest values, with near analogues and random picks from the rest.
System: Plasmodium falciparum NF54 stage V gametocytes
Test: viability index relative to DMSO control (fraction); higher = less gametocyte killing
Conditions: 2.5 µM, incubation time: 72 h
Method in brief: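 P. falciparum NF54 stage V gametocytes (serum-free medium, 0.75% gametocytemia, 1.25% hematocrit) were exposed to compound at 2.5 µM for 72 hr at 37°C under low oxygen, then stained with MitoTracker Red CMXRos and saponin for one to two hours. Red particles of 20–70 µm2 in one field per well were counted, and the viability index is that count scaled to the plate mean of solvent-only wells.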

[1] = library set: Broad Institute DOS
[2] = library set: Broad Institute Blood Stage

Row | Structure (SMILES) | viability index [1] | viability index [2]
1 | COc1ccc(-c2ccccc2[C@@H]2[C@@H](CO)N(C(=O)C3CCC3)[C@H]2C#N)cc1 | 1.17 ± 0.15 | 
2 | C[C@@H]1CCCCO[C@@H](CN(C)S(=O)(=O)c2ccc(F)cc2)[C@H](C)CN([C@@H](C)CO)C(=O)c2cc(N(C)C)ccc2O1 | 1.05 ± 0.092 | 
3 | C[C@@H]1CCCCO[C@@H](CN(C)S(=O)(=O)c2cn(C)cn2)[C@H](C)CN([C@@H](C)CO)C(=O)c2cc(NC(=O)Nc3cccc4ccccc34)ccc2O1 | 1.02 ± 0.062 | 
4 | COc1ccc2c3c([C@@H](CO)NC[C@]33CCN(Cc4ccncc4)CC3)n(C)c2c1 | 1.01 ± 0.045 | 
5 | COCc1cn(CC[C@H]2CC[C@@H](NC(=O)Nc3c(C)noc3C)[C@H](CO)O2)nn1 | 1.03 ± 0.051 | 
6 | Cc1noc(C)c1C(=O)N(C)C[C@H]1OCc2ccccc2-c2ccccc2C(=O)N([C@@H](C)CO)C[C@@H]1C | 1.01 ± 0.065 | 
7 | C/C=C/c1ccc([C@H]2[C@@H](CO)N(C(=O)NC3CCCCC3)[C@H]2C#N)cc1 | 1.11 ± 0.16 | 
8 | C[C@@H]1CN([C@@H](C)CO)C(=O)c2ccccc2-c2ccccc2CO[C@@H]1CN(C)C(=O)[C@@H]1CCCN1C | 0.936 ± 0.093 | 
9 | CCCNC(=O)Nc1ccc2c(c1)OC[C@H](C)N(Cc1cncnc1)C[C@@H](C)[C@H](OC)CN(C)C2=O | 0.989 ± 0.014 | 
10 | CC(C)(C)[S@@](=O)N1Cc2cc(C(=O)NCCc3ccncc3)nc(-c3cccc(-c4cccc(C#N)c4)c3)c2[C@H]1CCO | 1.06 ± 0.084 | 
11 | COc1cccc(C#Cc2ccc([C@@H]3[C@@H](C#N)N(C(=O)c4ccccn4)[C@H]3CO)cc2)c1 | 1.04 ± 0.029 | 
12 | COCc1cn([C@@H]2C[C@@H]3O[C@@H](CO)CC[C@@H]3O[C@@H]2CCc2ccc(-c3ccc(OC)cc3)cc2)nn1 |  | 0.811 ± 0.063
13 | C[C@@H]1CN([C@H](C)CO)C(=O)c2cccc(NC(=O)c3ccc(-c4nccs4)cc3)c2O[C@H]1CN(C)C(=O)Nc1ccc(C(F)(F)F)cc1 | 0.97 ± 0.025 | 
14 | O=C(Cc1ccccc1)N1CC(=O)N2[C@H](CO)[C@H](c3ccc(C#Cc4ccccc4)cc3)[C@H]2C1 |  | 0.728 ± 0.097
15 | CO[C@@H]1CC[C@H]2CCN(C)C(=O)[C@H](C)CN(C)C(=O)c3cc(C#N)ccc3OC[C@@H]1O2 | 0.973 ± 0.056 | 
16 | CO[C@@H]1CN(C)C(=O)c2ccc(NC(=O)C3CC3)cc2OC[C@@H](C)N(C(C)=O)C[C@@H]1C | 1.02 ± 0.042 | 
17 | COCC(=O)N1C[C@@]2(C1)CN([C@H](CO)c1[nH]c3cc(OC)ccc3c21)C(=O)Nc1ccccc1F | 1.03 ± 0.071 | 
18 | Cc1ccc(S(=O)(=O)Nc2ccc3c(c2)C(=O)N(C)[C@@H]2CC[C@H](CC(=O)NCCc4ccncc4)O[C@H]2CO3)cc1 | 1.04 ± 0.026 | 
19 | CC(C)C[C@H]1COCc2cn(nn2)CC[C@@H](Cc2ccc(Cl)cc2)C(=O)N1 | 0.955 ± 0.036 | 
20 | CC(C)(C)[S@@](=O)N1Cc2cc(C(=O)NC3CCC3)nc(-c3cccc(-c4ccccc4F)c3)c2[C@H]1CCO | 1.02 ± 0.012 | 
21 | O=C(Nc1cc(F)ccc1F)N1CCCCN2[C@H](C1)[C@H](c1ccc(C3=CCCCC3)cc1)[C@@H]2CO | 1.04 ± 0.075 | 

Row | Structure (SMILES) | viability index [1] | viability index [2]
22 | COc1ccc2c3c([C@H](CO)N(Cc4ccccc4Cl)C[C@]33CN(C3)C(=O)CN(C)C)n(C)c2c1 | 0.782 ± 0.042 | 
23 | C[C@@H]1CN([C@@H](C)CO)C(=O)c2cc(C#Cc3ccccc3)cnc2O[C@@H]1CN(C)C(=O)c1ccccc1 | 1.08 ± 0.028 | 
24 | COc1cccc(C#Cc2ccc([C@H]3[C@@H](CO)N(C(=O)c4ccccn4)[C@H]3C#N)cc2)c1 | 0.8087 ± 0.0043 | 
25 | CCN(C[C@@H]1N[C@@H](CO)[C@H]1c1ccc(-c2ccc(F)cc2)cc1)C(=O)CN(C)C | 0.711 ± 0.021 | 
26 | COc1cccc(C#Cc2ccc([C@@H]3[C@H](C#N)N(C(=O)c4ccccn4)[C@H]3CO)cc2)c1 | 0.929 ± 0.051 | 
27 | C[C@H](CO)N1C[C@H](C)[C@H](CN(C)CC2CC2)Oc2ccc(NC(=O)CCC(F)(F)F)cc2CC1=O | 0.953 ± 0.022 | 
28 | C[C@H](CO)N1C[C@H](C)[C@@H](CN(C)C(=O)Nc2ccc3c(c2)OCO3)Oc2ccc(NC(=O)Nc3ccc(C(F)(F)F)cc3)cc2CC1=O |  | 0.755 ± 0.061
29 | O=C(C[C@@H]1CC[C@H]2NC[C@@H](O)COC[C@@H]2O1)NC1Cc2ccccc2C1 | 0.9847 ± 0.0032 | 
30 | C[C@@H]1CN([C@H](C)CO)C(=O)CCCn2cc(nn2)CO[C@@H]1CN(C)Cc1ccccc1 | 0.986 ± 0.035 | 
31 | Cc1noc(C)c1S(=O)(=O)N(C)C[C@H]1OCCCC[C@H](C)Oc2ccc(NS(=O)(=O)c3cn(C)cn3)cc2C(=O)N([C@H](C)CO)C[C@@H]1C | 1.08 ± 0.019 | 
32 | COc1ccccc1C#Cc1ccc([C@@H]2[C@@H](CO)N(C(=O)C3CCC3)[C@H]2C#N)cc1 | 1.06 ± 0.047 | 
33 | N#Cc1ccc(-c2ccc([C@H]3[C@@H]4CN(C(=O)c5cccnc5)C[C@H]3N4)cc2)cc1 | 1.15 ± 0.046 | 
34 | O=C(C[C@H]1CC[C@@H]2[C@H](COC[C@@H](O)CN2S(=O)(=O)c2ccc(F)cc2)O1)NCCN1CCCCC1 | 1.113 ± 0.0099 | 
35 | COc1cccc(S(=O)(=O)N(C)C[C@@H]2Oc3cc(Br)ccc3S(=O)(=O)N([C@@H](C)CO)C[C@@H]2C)c1 | 1.07 ± 0.041 | 
36 | CC(C)NC(=O)N1Cc2cc(C(=O)NC3CCC3)nc(-c3cccc(-c4cncnc4)c3)c2[C@@H]1CCO | 1.01 ± 0.018 | 
37 | COc1ccc2c3c([C@@H](CO)N(C[C@]33CCN(CC4CCCC4)CC3)C(=O)C3CCC3)n(C)c2c1 | 1.1 ± 0.042 | 
38 | Cc1ccccc1-c1ccc([C@H]2[C@H](CO)N3CCCCN(S(=O)(=O)Cc4ccccc4)C[C@@H]23)cc1 | 0.924 ± 0.034 | 
39 | O=C(C1CCC1)N1C[C@@H]2N[C@H](C1)[C@@H]2c1ccc(/C=C/c2ccccc2)cc1 | 0.799 ± 0.019 | 
40 | CC(C)(C)S(=O)N1Cc2cc(C(=O)NCc3ccc4c(c3)OCO4)nc(-c3cccc(-c4cc5ccccc5o4)c3)c2[C@H]1CCO (some centres undefined) | 0.656 ± 0.04 | 
41 | C[C@@H]1CCCCO[C@@H](CN(C)CC2CCCCC2)[C@H](C)CN([C@@H](C)CO)C(=O)c2cc(NS(C)(=O)=O)ccc2O1 | 1.08 ± 0.061 | 
42 | CO[C@@H]1CN(C)C(=O)c2ccc(NS(C)(=O)=O)cc2OC[C@@H](C)N(C(=O)CN(C)C)C[C@H]1C | 0.977 ± 0.055 | 
